Measured values: PubChem BioAssay AID2685 (National Center for Advancing Translational Sciences (NCATS), 2010)
Among all 320,000 compounds or so, about 2,100 (0.66%) were called active. Not shown: some 53% with an inconclusive outcome. Calls follow the shape of the dose curve; as a rule, active = well fitted inhibition curve with a large enough effect in the signal ratio, with a control signal flat (not every such curve was filed as active); inconclusive = small, poorly fitted or top-dose-only effect, or effect the other way, or a change in a side signal; inactive = flat fitted curve, though single readings scatter; the % refers to the signal ratio. This excerpt belongs to a sample that is enriched for actives.
Potency is read from the fitted curve at half-maximal effect.

Assay: qHTS Assay for Lipid Storage Modulators in Drosophila S3 Cells;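 as to cell number change: cells counted by Cell Tracker Red CMTPX staining in the red channel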
Conditions: BODIPY lipid droplet fluorescence, 18-24 h, cells fed with added oleic acid; cell number change: measured here: cell count max response; series mostly up to 46.1 µM
Summary of the method: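 Laser-scanning cytometry quantifies lipid droplet accumulation (500–530 nm total intensity; droplet/cell object ratio) in oleic acid-fed (400 uM added) Drosophila S3 cells treated with a concentration series. 20 uM Triacsin C defined 100% inhibition.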
In the case of `N#Cc1cccc(S(=O)(=O)Nc2c(NC3CCCCC3)c3ccccc3oc2=O)c1`, the Potency is reported as “inactive” and the cell number change is reported as -28.3%. With `CCCCC(=O)N1CCCC(C(=O)OCC)C1` (centres undefined) the Potency was “inactive” and the cell number change was 23.1%. For `CC12CN3CC(C)(CN(C1)C3c1ccc(F)cc1)C2` (centres undefined), the Potency was 0.731 µM (active) and the cell number change was -6.72%. With `CCn1cc(CN2CCN(Cc3ccc(OC)c(C)c3C)C(CCO)C2)c(C)n1` (centres undefined) the Potency was “inactive” and the cell number change was 2.86%. For `COc1ccc(-c2nc(CS(=O)CC(=O)NC3CCCCCC3)c(C)o2)cc1` (centres undefined), the Potency was “inactive”. With `Cc1ccc(C(C(=O)NCc2ccc(F)cc2)N(Cc2ccco2)C(=O)c2snc(C(N)=O)c2N)o1` (centres undefined) the Potency was 13 µM (active) and the cell number change was -23%. In the case of `Cc1noc(C)c1COC(=O)c1csc2c1CCCC2`, the Potency is reported as “inactive”. In the case of `Cc1ccccc1CNS(=O)(=O)c1c(C)[nH]c(C)c1C(=O)N1CCCCC1`, the Potency is reported as “inactive” and the cell number change is reported as -3.58%. With `O=C(NCCc1ccccc1)C(=O)c1c(-c2ccccc2)cc2ccccn12` the Potency was “inactive” and the cell number change was -0.29%. With `Cn1c2ccccc2c2nnc(SCC(=O)NC3CC3)nc21` the Potency was “inactive” and the cell number change was -0.952%. In the case of `COc1ccc(Nc2nnc(SCC(=O)Nc3ccc4[nH]c(=O)[nH]c4c3)s2)cc1`, the Potency is reported as “inactive” and the cell number change is reported as -17.1%. In the case of `Cc1cccc(C)c1NC(=S)N(Cc1ccco1)C1CCN(C(C)C)CC1`, the Potency is reported as “inactive” and the cell number change is reported as 1.59%. In the case of `CCOc1ccc(CCNC(=O)c2nnn(CC(=O)Nc3c(C)cc(C)cc3C)c2N)cc1OCC`, the Potency is reported as “inactive” and the cell number change is reported as 23.4%. For `COc1ccc(OC)c(N(CC(=O)NCCSCc2ccco2)S(=O)(=O)c2ccc(OC)c(OC)c2)c1`, the Potency was “inactive” and the cell number change was -16.6%. In the case of `CC(=O)c1ccc(NC(=O)Cn2cnc(S(=O)(=O)N3CCOCC3)c2)cc1`, the Potency is reported as “inactive” and the cell number change is reported as -2.31%. With `CCN(Cc1ccccc1)Cc1cccc([N+](=O)[O-])c1` the Potency was “inactive”. For `COc1ccc(CNS(=O)(=O)c2ccc3c(c2)N(C(C)=O)CC(C)S3)cc1` (centres undefined), the Potency was “inactive” and the cell number change was -3.12%. In the case of `COC(=O)CCn1[nH]c(=O)c2ccccc2c1=O`, the Potency is reported as “inactive” and the cell number change is reported as -3.6%. In the case of `C/C(CC(O)c1ccc2ccccc2n1)=N/O` (centres undefined), the Potency is reported as 10.3 µM (active) and the cell number change is reported as 3.68%. For `O=C(CCc1nnc2n(CCc3ccccc3)c(=O)c3ccccc3n12)NCCCN1CCCCC1`, the Potency was “inactive” and the cell number change was -8.94%. For `CC(=O)Nc1cccc(/C(C)=N/NC(=O)c2ccc(NS(=O)(=O)c3cccs3)cc2)c1`, the Potency was “inactive” and the cell number change was 10.3%. For `COC(=O)c1ccc(-c2nc(O)c(C)s2)cc1`, the Potency was “inactive”. In the case of `COc1ccc(N2C(=O)C(CC(=O)Nc3ccccc3)N(CCc3ccc(OC)c(OC)c3)C2=O)cc1` (centres undefined), the Potency is reported as “inactive” and the cell number change is reported as 0.202%. With `O=C(NC1CCCC1)C1CCCN1C(=O)Oc1ccccc1` (centres undefined) the Potency was “inactive” and the cell number change was -16.7%. In the case of `O=C1[C@H](O)[C@@H](O)C(=O)N1Cc1ccccc1`, the Potency is reported as “inactive” and the cell number change is reported as 24.4%. For `O=C(CN1C(=O)COc2ccccc21)N1CCCc2ccccc21`, the Potency was “inactive” and the cell number change was 11.3%. For `COCCn1c(=S)[nH]c2cc(C(=O)NC(C)C)ccc2c1=O`, the Potency was “inactive”. In the case of `Cc1ccc(N2C(=O)C3C(C2=O)N2CCCN2C3c2ccccc2)cc1C` (centres undefined), the Potency is reported as “inactive” and the cell number change is reported as 7.85%. For `O=c1nc(/C=C/c2ccccc2C(F)(F)F)cc(C(F)(F)F)[nH]1`, the Potency was 0.517 µM (active) and the cell number change was -22.9%. With `CCCNC(=O)CSCc1nc(-c2ccc(SC)cc2)oc1C` the Potency was “inactive” and the cell number change was 10.2%. In the case of `Nc1cccc(C#Cc2ccc3c(=O)c4ccccc4oc3c2)c1`, the Potency is reported as “inactive” and the cell number change is reported as -4.2%. For `O=C(C1=C(O)C(=O)N(CC2CCCO2)C1c1cccc(Cl)c1)c1ccco1` (centres undefined), the Potency was 0.82 µM (active) and the cell number change was -5.86%. With `C=CCOc1ccc(-c2nc3c(c(=O)[nH]c(=O)n3CCC)n2CCCC)cc1` the Potency was 2.91 µM (active) and the cell number change was 22.5%. For `Cc1ccc(S(=O)(=O)N2CCCCC2CCNC(=O)C(=O)NCc2ccccc2C)cc1` (centres undefined), the Potency was 9.2 µM (active). For `NC(=O)c1ccc(Oc2ccc(-c3nnco3)cc2)c([N+](=O)[O-])c1`, the Potency was “inactive” and the cell number change was 16.7%. With `Cc1ccc(-c2csc(NC(=O)CN3CCC(C(N)=O)CC3)n2)cc1` the Potency was “inactive” and the cell number change was -18.5%. With `O=C(O)C1CC=CCC1C(=O)Nc1cc(Cl)ccc1Cl` (centres undefined) the Potency was “inactive” and the cell number change was -10.1%. In the case of `O=C(NCCC1=CCCCC1)c1ccc(-n2cncn2)c([N+](=O)[O-])c1`, the Potency is reported as “inactive” and the cell number change is reported as -27%. In the case of `CCCCCCCNC(=O)C1(CC2CC(c3ccc(Cl)cc3)=NO2)CCNCC1` (centres undefined), the Potency is reported as “inactive” and the cell number change is reported as -6.47%. For `COc1ccc(CC(=O)N(C)Cc2ccc(Cl)cc2)cc1S(=O)(=O)N1CCOCC1`, the Potency was “inactive”. With `Cc1nn(-c2ccccc2)c(C)c1S(=O)(=O)O` the Potency was “inactive” and the cell number change was -1.62%. For `CCOc1ccc(S(=O)(=O)N2CCC(C(=O)NCC3CCCO3)CC2)cc1Cl` (centres undefined), the Potency was “inactive” and the cell number change was 20.5%. With `Cc1cc[n+](C2=C([O-])c3ccccc3C(=O)/C2=N\S(=O)(=O)c2cccs2)cc1C` the Potency was 8.2 µM (active) and the cell number change was -25.5%. In the case of `CCN1CCN(C(=O)CNC(=O)c2nn(-c3ccc(OC)cc3)c(=O)c3ccccc23)CC1`, the Potency is reported as “inactive” and the cell number change is reported as 8.11%. With `CN(C(=O)CSc1nnc(-c2ccc(C(C)(C)C)cc2)n1C)C1CCS(=O)(=O)C1` (centres undefined) the Potency was 10.3 µM (active) and the cell number change was 3.86%. With `Cc1ccccc1C(=O)Nc1nnc(SCC(=O)NCc2ccco2)s1` the Potency was “inactive” and the cell number change was -7.23%. With `Nc1c(/C=C2/C=CC(=O)C(O)=C2)c(=O)nc2sc(CC(=O)N3CCCCC3)nn12` the Potency was “inactive” and the cell number change was -19.8%. In the case of `COC(CNC(=O)c1ccc2nc(-c3ccccc3)c(-c3ccccc3)nc2c1)OC`, the Potency is reported as “inactive” and the cell number change is reported as -6.61%. For `CCC1CCCCN1C(=O)CNCC1CCCO1` (centres undefined), the Potency was “inactive” and the cell number change was 14.6%. For `O=C(CCCc1ccccc1)NCCc1ccccc1`, the Potency was “inactive” and the cell number change was 1.1%. For `CCc1nn(C(CC)C(=O)NCc2cccc(OC)c2OC)c(=O)c2cc3occc3n12` (centres undefined), the Potency was 10.3 µM (active) and the cell number change was -13.5%. In the case of `COc1ccc(OC)c(CNC(=O)C(C)n2nc(C)c3c(C)n(-c4ccccc4)nc3c2=O)c1` (centres undefined), the Potency is reported as “inactive” and the cell number change is reported as -28%. For `CCSc1nc2c(c(=O)[nH]c(=O)n2C)n1CC(O)COc1ccccc1` (centres undefined), the Potency was “inactive”. In the case of `Cc1ccc(N=Cc2ccc(O)cc2O)cc1F`, the Potency is reported as “inactive”. With `O=C(CN(C(=O)CCC(=O)Nc1nccs1)c1ccc2c(c1)OCO2)NCC1CCCO1` (centres undefined) the Potency was “inactive” and the cell number change was 2.62%. In the case of `CN1C(=S)SC(N(O)C(=O)Nc2ccc(Cl)c(Cl)c2)C1(C)C` (centres undefined), the Potency is reported as “inactive” and the cell number change is reported as -15%. For `COc1cccc2cc(C(=O)NCCc3ccccc3)c(=O)oc12`, the Potency was “inactive” and the cell number change was 4.66%. With `O=C(CC12CC3CC(CC(C3)C1)C2)Nc1c(F)cccc1F` the Potency was “inactive” and the cell number change was -17.2%. With `CCCc1ccc(S(=O)(=O)N(C)S(=O)(=O)c2ccc(F)cc2)cc1` the Potency was 0.82 µM (active) and the cell number change was 17.6%. With `COc1ccc(S(=O)(=O)N2CCOC2CNC(=O)C(=O)NCC(C)C)cc1` (centres undefined) the Potency was “inactive” and the cell number change was -19.7%. In the case of `C=CCNC(=S)N1CC2(C)CN(C(=S)NCC=C)CC(C)(C1)C2=O`, the Potency is reported as “inactive” and the cell number change is reported as 9.2%. For `Cc1nnc(SCc2ccc(F)cc2)s1`, the Potency was 2.06 µM (active) and the cell number change was -1.22%. For `O=C(Nc1cc(Cl)cc(Cl)c1)C1CCCC1`, the Potency was 20.6 µM (active) and the cell number change was -3.7%. For `CCOc1ccccc1N(CC(=O)Nc1ccccc1C(=O)N1CCCC1)S(C)(=O)=O`, the Potency was “inactive” and the cell number change was -13.5%.
